Results from PubChem BioAssay (Tox21).
Several values for one entry are separate records, joined by “and”; a condition that tells them apart may be missing. Identical values can stand only once. Inconclusive results are not listed. Where a call stands in place of a potency, no number is given. A structure can be active in one record and inactive in another. Activity calls are given as the source filed them. Unless noted, calls come from the whole dose curve; as a rule, active = well fitted curve in the direction sought with a large enough effect in the repeat runs; inconclusive = weak or mixed curves; inactive = no such curve, though single readings can be large; an effect the other way counts as inactive or inconclusive.

What was measured:
[1] = qHTS assay to identify small molecule agonists of the peroxisome proliferator-activated receptor delta (PPARd) signaling pathway - cell viability counter screen (AID 743211); note: nearly all actives have a fitted effect of over 55% in size; note: potency is the fitted concentration of half-maximal effect
Procedure, shortened: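 Multiplexed format: after the 2 h room-temperature LiveBLAzer B/G FRET step, CellTiter-Glo was added to the same wells. Luminescence after 30 min gave cell viability; compound exposure was 17 h at 37C.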

[2] = biological target: Peroxisome proliferator-activated receptor delta (Homo sapiens) (UniProt Q03181); experiment: qHTS assay to identify small molecule agonists of the peroxisome proliferator-activated receptor delta (PPARd) signaling pathway (AID 743212; calls by dose curve;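 note: HEK293H cells with PPARd UAS beta-lactamase reporter GeneBLAzer system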)
Peroxisome proliferator-activated receptor delta (Homo sapiens), sequence (Q03181 whole entry, looked up): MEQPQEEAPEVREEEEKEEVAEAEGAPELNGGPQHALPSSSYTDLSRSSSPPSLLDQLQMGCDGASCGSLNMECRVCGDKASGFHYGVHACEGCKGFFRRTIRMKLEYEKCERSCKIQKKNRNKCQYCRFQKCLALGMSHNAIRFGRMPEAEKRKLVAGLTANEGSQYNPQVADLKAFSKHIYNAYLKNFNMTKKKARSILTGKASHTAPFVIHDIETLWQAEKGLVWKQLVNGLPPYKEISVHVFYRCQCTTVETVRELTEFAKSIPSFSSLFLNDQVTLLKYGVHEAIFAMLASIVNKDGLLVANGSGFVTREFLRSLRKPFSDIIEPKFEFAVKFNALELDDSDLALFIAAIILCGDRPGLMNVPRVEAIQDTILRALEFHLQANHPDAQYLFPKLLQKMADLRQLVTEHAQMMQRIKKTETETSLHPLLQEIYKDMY
Procedure, shortened: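 Beta-lactamase reporter read by fluorescence (LiveBLAzer B/G FRET, 2 h, room temperature). Test agents, in DMSO, incubated at 37 C with PPARd-bla HEK293H cells.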

[3] = qHTS assay to identify small molecule antagonists of the peroxisome proliferator-activated receptor delta (PPARd) signaling pathway - cell viability counter screen (AID 743213); note: nearly all actives have a fitted effect of over 50% in size; note: potency is the fitted concentration of half-maximal effect
Procedure, shortened: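 PPARd-bla HEK293H cells (3000/well) got compound plus 300 nM L165041 agonist for 17 h at 37 C. Viability in the same wells came from CellTiter-Glo luminescence after 30 min at room temperature.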

[4] = biological target: Peroxisome proliferator-activated receptor delta (Homo sapiens) (UniProt Q03181); experiment: qHTS assay to identify small molecule antagonists of the peroxisome proliferator-activated receptor delta (PPARd) signaling pathway (AID 743215; active = well fitted inhibition curve with a large enough effect in the signal ratio in the repeat runs, not every such curve was filed as active; the % refers to the signal ratio;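 note: cells stimulated with agonist L165041 at 300 nM final during compound exposure; series mostly up to about 62 µM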)
Procedure, shortened: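 Agonist L165041 (300 nM final) added with compound to PPARd-bla HEK293H UAS-bla reporter cells; 17 h incubation at 37 C. Read-out: LiveBLAzer FRET substrate, 2 h at room temperature, fluorescence intensity.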

[5] = qHTS assay to identify small molecule agonists of the farnesoid-X-receptor (FXR) signaling pathway - cell viability counter screen (AID 743218); note: nearly all actives have a fitted effect of over 45% in size; note: potency is the fitted concentration of half-maximal effect
Procedure, shortened: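 Viability counter screen in the same wells: CellTiter-Glo luminescence, 30 min room-temperature incubation, measured after the beta-lactamase read. Cells were GeneBLAzer FXR-UAS-bla HEK 293T, compound-treated 16 h at 37C.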

[6] = qHTS assay to identify small molecule antagonists of the farnesoid-X-receptor (FXR) signaling pathway - cell viability counter screen (AID 743221; active = well fitted cell-killing curve with a large enough effect in the repeat runs, not every such curve was filed as active; note: nearly all actives have a fitted effect of over 50% in size; note: potency is the fitted concentration of half-maximal effect)
Procedure, shortened: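 CellTiter-Glo, 30 min RT, luminescence; same wells as the LiveBLAzer FRET read. Cells: FXR-UAS-bla HEK 293T. Treatment: compound with chenodeoxycholic acid 50 uM final, 16 h at 37 C.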

[7] = qHTS assay to identify small molecule agonists of the vitamin D receptor (VDR) signaling pathway - cell viability counter screen (AID 743224); note: nearly all actives have a fitted effect of over 50% in size; note: potency is the fitted concentration of half-maximal effect
Procedure, shortened: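 Counter screen run in the same wells as the VDR-bla reporter assay: CellTiter-Glo luminescence, 30 min at room temperature, after 16 h compound treatment at 37C of cells pre-plated for 4 h.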

[8] = qHTS assay to identify small molecule antagonists of the vitamin D receptor (VDR) signaling pathway - cell viability counter screen (AID 743225); note: nearly all actives have a fitted effect of over 50% in size; note: potency is the fitted concentration of half-maximal effect
Procedure, shortened: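 Cytotoxicity toward the VDR-bla HEK 293T line was scored by ATP-based CellTiter-Glo luminescence, read in the wells already used for the beta-lactamase readout after 16 h compound treatment under 3 nM 1-alpha,25-dihydroxyvitamin D3 stimulation.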

[9] = qHTS assay to identify small molecule agonists of the NFkB signaling pathway (AID 1159509; active = well fitted curve in the direction sought with a large enough effect in the signal ratio in the repeat runs, not every such curve was filed as active; the % refers to the signal ratio; note: series mostly up to about 61 µM)
Procedure, shortened: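 Beta-lactamase reporter assay run in quantitative high-throughput format on an NF-kB-responsive ME-180 line, with 5 hr compound treatment and a FRET-based blue/green fluorescence readout.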

[10] = qHTS assay to identify small molecule agonists of the NFkB signaling pathway - cell viability counter screen (AID 1159515; calls by dose curve; note: nearly all actives have a fitted effect of over 55% in size; note: potency is the fitted concentration of half-maximal effect)
Procedure, shortened: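 Read by CellTiter-Glo luminescence (30 min, room temperature) in the wells also used for the beta-lactamase FRET read. ME-180 NFkB-bla cells at 2,000 per well were plated overnight, then exposed to compound for 5 hr at 37 C.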

[11] = qHTS assay to identify small molecule agonists of the endoplasmic reticulum stress response signaling pathway (AID 1159516; active = well fitted activation curve with a large enough effect in the signal ratio in the repeat runs, not every such curve was filed as active; the % refers to the signal ratio)
Procedure, shortened: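 Ratiometric FRET readout (405 nm excitation; 460 and 530 nm emission) of a beta-lactamase gene driven by the ER stress response element, after 2 hr substrate loading. HeLa ESRE-bla cells were seeded overnight and treated with compounds for only 5 hr at 37 C.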

[12] = qHTS assay to identify small molecule agonists of the endoplasmic reticulum stress response signaling pathway - cell viability counter screen (AID 1159517; calls by dose curve; note: nearly all actives have a fitted effect of over 50% in size; note: potency is the fitted concentration of half-maximal effect)
Procedure, shortened: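 Cytotoxicity of test compounds toward ESRE-bla HeLa cells was assessed after 5 hr exposure. The luminescent CellTiter-Glo signal was measured 30 min after reagent addition.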

[13] = qHTS assay to identify small molecule antagonists of the retinoid-related orphan receptor gamma (ROR-gamma) signaling pathway - cell viability counter screen (AID 1159520); note: nearly all actives have a fitted effect of over 50% in size; note: potency is the fitted concentration of half-maximal effect
Procedure, shortened: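 Tet-on ROR gamma CHO cells (1,000/well) were plated 4 hr, given compounds in DMSO for 2 hr at 37 C, then induced with 1 uM final doxycycline for 16 hr. Viability was read as ATP by CellTiter-Glo luminescence after 30 min.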

[14] = biological target: Nuclear receptor ROR-gamma (Homo sapiens) (UniProt P51449); experiment: qHTS assay to identify small molecule antagonists of the retinoid-related orphan receptor gamma (ROR-gamma) signaling pathway (AID 1159521; note: nearly all actives have a fitted effect of over 50% in size; note: potency is the fitted concentration of half-maximal effect)
Procedure, shortened: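 Readout: ONE-Glo luciferase luminescence, 30 min at room temperature. System: Tet-on RORγ CHO, RORE-LUC. Sequence: compound 2 h, doxycycline 1 uM final, 16 h at 37 C.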

[15] = qHTS assay to identify small molecule agonists of the AP-1 signaling pathway (AID 1159526; calls by dose curve)
[16] = biological target: Bile acid receptor (Homo sapiens) (UniProt Q96RI1); experiment: qHTS assay to identify small molecule antagonists of the farnesoid-X-receptor (FXR) signaling pathway (AID 743217; active = well fitted inhibition curve with a large enough effect in the signal ratio in the repeat runs, not every such curve was filed as active; the % refers to the signal ratio)
Bile acid receptor (Homo sapiens), sequence (Q96RI1 whole entry, looked up): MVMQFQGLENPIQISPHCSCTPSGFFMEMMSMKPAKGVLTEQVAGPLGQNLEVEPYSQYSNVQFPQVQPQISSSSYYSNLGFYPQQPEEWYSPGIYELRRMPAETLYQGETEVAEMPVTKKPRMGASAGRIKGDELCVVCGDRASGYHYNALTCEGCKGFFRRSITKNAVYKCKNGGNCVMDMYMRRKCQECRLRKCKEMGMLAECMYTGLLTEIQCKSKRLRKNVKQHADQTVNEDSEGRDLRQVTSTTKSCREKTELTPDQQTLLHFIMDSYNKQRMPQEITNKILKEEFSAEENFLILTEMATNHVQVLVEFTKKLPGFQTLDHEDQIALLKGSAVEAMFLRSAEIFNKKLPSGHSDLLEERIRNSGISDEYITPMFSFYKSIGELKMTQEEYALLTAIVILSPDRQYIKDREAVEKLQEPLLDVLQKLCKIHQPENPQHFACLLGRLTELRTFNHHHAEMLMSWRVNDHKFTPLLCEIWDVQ
Procedure, shortened: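 Antagonist mode: chenodeoxycholic acid at 50 uM final stimulates a UAS-driven beta-lactamase reporter in HEK 293T FXR-bla cells during 16 h, 37C compound exposure. Read-out is FRET substrate fluorescence after 2 h at room temperature.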

[17] = biological target: Bile acid receptor (Homo sapiens) (UniProt Q96RI1); experiment: qHTS assay to identify small molecule agonists of the farnesoid-X-receptor (FXR) signaling pathway (AID 743220; active = well fitted activation curve with a large enough effect in the signal ratio in the repeat runs, not every such curve was filed as active; the % refers to the signal ratio)
Procedure, shortened: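 FXR-UAS-bla HEK 293T cells carrying a UAS-driven beta-lactamase reporter were plated for 5 h at 37C/5% CO2, then exposed to DMSO-dissolved Tox21 10K compounds for 16 h at 37C. A LiveBLAzer B/G FRET substrate was loaded for 2 h at room temperature before fluorescence reading.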

[18] = biological target: Vitamin D3 receptor (Homo sapiens) (UniProt P11473); experiment: qHTS assay to identify small molecule agonists of the vitamin D receptor (VDR) signaling pathway (AID 743222; calls by dose curve)
Vitamin D3 receptor (Homo sapiens), sequence (P11473 whole entry, looked up): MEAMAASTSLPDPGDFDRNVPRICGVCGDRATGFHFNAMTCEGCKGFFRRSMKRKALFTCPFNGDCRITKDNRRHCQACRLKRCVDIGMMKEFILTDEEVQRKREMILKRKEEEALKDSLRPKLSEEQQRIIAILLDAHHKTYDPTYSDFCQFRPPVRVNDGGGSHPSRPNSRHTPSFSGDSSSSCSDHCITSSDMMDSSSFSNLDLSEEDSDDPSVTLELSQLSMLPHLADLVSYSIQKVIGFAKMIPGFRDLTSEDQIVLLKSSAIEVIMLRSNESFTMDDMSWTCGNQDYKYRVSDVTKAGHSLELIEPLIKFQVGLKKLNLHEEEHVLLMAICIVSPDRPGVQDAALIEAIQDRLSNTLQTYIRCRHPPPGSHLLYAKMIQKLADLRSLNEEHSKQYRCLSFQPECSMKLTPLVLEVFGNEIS
Procedure, shortened: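 Agonist mode, beta-lactamase reporter: fluorescence from LiveBLAzer B/G FRET substrate (2 h, room temperature) read after 16 h compound treatment at 37 C of VDR-bla cells, which were pre-incubated 4 h after seeding.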

[19] = qHTS assay to identify small molecule agonists of the AP-1 signaling pathway - cell viability counter screen (AID 1159525; calls by dose curve; note: nearly all actives have a fitted effect of over 55% in size)
Procedure, shortened: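 Each titration point was normalised to DMSO and tetra n-octyl ammonium bromide controls. The read was Cell Titer Glo luminescence after 30 min at RT, following 5 h compound exposure of ME-180 AP-1-bla cells at 37 °C.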

SMILES	Potency [1]	outcome [2]	Potency [3]	Potency [4]	Potency [5]	Potency [6]	Potency [7]	Potency [8]	outcome [9]	Potency [10]	Potency [11]	Potency [12]	Potency [13]	Potency [14]	outcome [15]	Potency [16]	outcome [17]	outcome [18]	Potency [19]
Brc1cc(Oc2cc(Br)c(Br)c(Br)c2Br)c(Br)c(Br)c1Br	inactive	inactive	55.2 µM (active) and inactive	inactive	inactive	inactive	inactive	inactive	inactive	1.56 µM (active) and inactive	inactive	inactive	inactive	inactive	inactive				
CCC(C)CO (centres undefined)	inactive	inactive	inactive	inactive	inactive	inactive	inactive	inactive	inactive	inactive	inactive	inactive	inactive	inactive	inactive	inactive	inactive	inactive	inactive
O=C(c1ccc(OCCN2CCCCC2)cc1)c1c(-c2ccc(O)cc2)sc2cc(O)ccc12	38.9 µM (active) and 12.3 µM (active) and 26.6 µM (active)		24.6 µM (active) and 8.71 µM (active) and 26.6 µM (active)			55 µM (active)		17.4 µM (active)	inactive	55 µM (active) and 54.9 µM (active) and inactive	inactive	inactive	61.2 µM (active) and inactive	13.7 µM (active) and 19.3 µM (active)	inactive				inactive
CCC(C)OC(=O)c1ccc(O)cc1 (centres undefined)	inactive	inactive	inactive	inactive		inactive	inactive		inactive	inactive	inactive	inactive	inactive	inactive	inactive			inactive	inactive
CN(C)C(=N)N=C(N)N	inactive		inactive		inactive	inactive	inactive	inactive	inactive	inactive	inactive	inactive	inactive		inactive				inactive
Nc1ccc(S(=O)(=O)Nc2cnc3ccccc3n2)cc1	inactive		inactive			inactive	inactive	inactive	inactive	inactive	inactive	inactive	inactive	inactive	inactive			inactive	inactive
CCCCC(CC)COP(=O)(OCC(CC)CCCC)OCC(CC)CCCC (centres undefined)	inactive	inactive	inactive	inactive	inactive	inactive	inactive	inactive	inactive	inactive	inactive	inactive	inactive	inactive	inactive	inactive	inactive	inactive	inactive
CCCCCCCCCC(=O)OC	inactive	inactive	inactive	inactive	inactive	inactive	inactive	inactive	inactive	inactive	inactive	inactive	inactive	inactive	inactive	inactive	inactive		inactive
C=C(C)C1CC=C(C)CC1 (centres undefined)	inactive		inactive		inactive	inactive	inactive	inactive		inactive		inactive			inactive				
CCCCc1oc2ccccc2c1C(=O)c1cc(I)c(OCCN(CC)CC)c(I)c1	22.1 µM (active) and 16.8 µM (active)		15.6 µM (active) and 23.7 µM (active)		34.9 µM (active) and 18.8 µM (active)	34.9 µM (active) and 29.8 µM (active)	15.6 µM (active) and 26.6 µM (active)		inactive	31.1 µM (active) and 26.8 µM (active)		39.2 µM (active)	43.6 µM (active)	19.5 µM (active) and 26.6 µM (active)			inactive		
Nc1ccc(Cl)cc1Cl	inactive	inactive	inactive	inactive		inactive		inactive	inactive	inactive		inactive	inactive	inactive	inactive	inactive	inactive		
